Source: PubChem BioAssay (NCATS)
Where “and” joins values, the source holds several entries; their conditions need not be identical. Equal values may be shown once. Results filed as inconclusive are left out. Where a structure was tested more than once in an assay, its records may differ in their call. Calls of active or inactive are those of the source. The call rests on the fitted dose curve; in most records, active means well fitted curve in the direction sought with a large enough effect; inconclusive means small, poorly fitted or top-dose-only effect, or another doubt; inactive means no such curve, though single readings can be large; an effect the other way counts as inactive or inconclusive.

Legend:
[1] = biological target: Glutathione peroxidase 1 (Homo sapiens) (UniProt P07203); assay: Primary qHTS Assay for Inhibitors of Recombinant Selenoprotein Glutathione Peroxidase 1 (GPX1) (AID 1845191); further: nearly all actives have a fitted effect of over 65% in size; on activity, negative = inhibition: on the % scale 0 is the no-effect control and ±100 the full control effect
Method in brief: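 10 nM GPX1 + cpd, 30 min RT; start w/ 1 mM GSH, 0.5 mM cumene hydroperoxide, 0.5 mM NADPH, 100 nM GR, 0.01% BSA; buffer 50 mM Tris-HCl pH 7.5, 2 mM EDTA, 150 mM NaCl; Fl 340/450, 0 & 15 min.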

[2] = biological target: Phospholipid hydroperoxide glutathione peroxidase GPX4 (Homo sapiens) (UniProt P36969); assay: Primary qHTS Assay for Inhibitors of Recombinant Selenoprotein Glutathione Peroxidase 4 (GPX4) (AID 1845192); further: nearly all actives have a fitted effect of over 65% in size; further: potency means the concentration at half of the fitted maximal effect; on activity change, negative = inhibition: series mostly up to about 50 µM; on the % scale 0 is the no-effect control and ±100 the full control effect
Method in brief: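 NADPH consumption, followed by fluorescence at 340/450 nm between 0 and 15 min, reports GPX4 activity via coupled glutathione reductase (100 nM). Enzyme 200 nM was pre-exposed to compound 30 min; 0.5 mM cumene hydroperoxide and 1 mM GSH served as substrates.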

[3] = biological target: Luciferin 4-monooxygenase (Photinus pyralis) (UniProt P08659); assay: Primary firefly luciferase (FLuc) qHTS assay for identification of artifact compounds. (AID 1845220); further: nearly all actives have a fitted effect of over 60% in size;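 on activity change, negative = inhibition: series mostly up to about 54 µM; plate controls were DMSO vehicle for no effect and no enzyme for full effect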
Method in brief: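 Compounds sat 15 min at room temperature with 10 uM luciferin and 10 uM ATP (pH 7.6 Tris acetate). Firefly luciferase (10 nM final) was then added, and luminescence was read 5 min later. Data normalized to no-enzyme and DMSO controls were Hill-fitted.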

[4] = Primary fluorescence-based thiol-reactive (MSTI) qHTS assay for identification of artifact compounds. (AID 1845221); further: nearly all actives have a fitted effect of over 65% in size; further: potency means the concentration at half of the fitted maximal effect;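 on activity change, negative = thiol reactive: series mostly up to about 54 µM; thiol-reactive compounds lower the probe fluorescence signal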
Method in brief: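 qHTS titration of compound; 4 uM MSTI, PBS pH 7.4, 2% DMSO; 1 h RT, dark; fluorescence 525/598 nm; normalized to Acetyl-MSTI and MSTI; 4-parameter Hill fit.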

[5] = test system: Nanoluciferase (engineered Oplophorus gracilirostris luciferase); assay: Primary Nanoluciferase (NLuc) qHTS assay for identification of artifact compounds. (AID 1845222);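 further: series mostly up to about 54 µM; 0% = DMSO and -100% = no enzyme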
Method in brief: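 Luminescence from secreted NLuc (filtered, 1:55-diluted S16 cell medium) read 5 min after Nano-Glo substrate; compounds preincubated 15 min, RT. Hill fits of inhibition normalized to DMSO and no-enzyme.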

[6] = Primary redox qHTS assay for identification of artifact compounds. (AID 1845223);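 further: 0% = DMSO and 100% = reference compound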
Method in brief: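 Amplex Red (25 uM) and HRP (250 mU/mL) in HBSS, with compounds for 15 min, then 250 uM DTT for 30 min, room temperature, dark. Fluorescence 525/598 nm read; normalized to DMSO and 10 uM DA3003; Hill fit.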

Chain of Phospholipid hydroperoxide glutathione peroxidase GPX4 (Homo sapiens) (P36969 whole entry, looked up): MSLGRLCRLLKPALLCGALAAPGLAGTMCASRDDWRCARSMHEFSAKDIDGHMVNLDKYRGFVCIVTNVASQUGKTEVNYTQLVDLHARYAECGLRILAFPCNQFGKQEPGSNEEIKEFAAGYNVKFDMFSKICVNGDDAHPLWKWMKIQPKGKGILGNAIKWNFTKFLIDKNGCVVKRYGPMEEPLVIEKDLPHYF
Chain of Glutathione peroxidase 1 (Homo sapiens) (P07203 whole entry, looked up): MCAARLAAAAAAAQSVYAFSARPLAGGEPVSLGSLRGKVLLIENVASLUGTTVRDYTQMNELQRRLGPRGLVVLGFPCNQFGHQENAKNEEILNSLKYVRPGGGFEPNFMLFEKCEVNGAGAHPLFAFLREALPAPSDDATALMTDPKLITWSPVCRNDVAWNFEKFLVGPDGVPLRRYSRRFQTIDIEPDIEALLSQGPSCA

CC(=O)/C=C/C1(O)C(C)CC(O[C@@H]2O[C@H](CO)[C@@H](O)[C@H](O)[C@H]2O)CC1(C)C (some centres not stated)
inactive: Potency [1] | Potency [2] | Potency [3] | Potency [5] | Potency [6]
active: Potency [4] 9.22 µM

CC/C=C/C=C/C1(C)OC(CC(CO)OC)=CC1=O (configuration not stated)
inactive: Potency [1] | Potency [2] | Potency [3] | Potency [4] | Potency [5] | Potency [6]

Cc1cc(-n2c(=O)[nH]c(=O)n(C)c2=O)ccc1Oc1ccc(SC(F)(F)F)cc1
inactive and 15.8 µM (active): Potency [2]
inactive: Potency [1] | Potency [3] | Potency [4] | Potency [5] | Potency [6]

C[C@]12CC[C@@H]3c4ccc(O)cc4CC[C@H]3[C@@H]1C[C@@H](O[C@@H]1O[C@H](C(=O)O)[C@@H](O)[C@H](O)[C@H]1O)[C@@H]2O
inactive: Potency [1] | Potency [2] | Potency [3] | Potency [4] | Potency [6]

O=C(/C=C/c1ccccc1)OC[C@H]1O[C@@H](OC(=O)c2cc(O)c(O)c(O)c2)[C@H](O)[C@@H](O)[C@@H]1O
inactive: Potency [1] | Potency [2] | Potency [3] | Potency [6]
active: Potency [4] 0.327 µM

O=C1C[C@@]2(C(=O)N1)C(=O)N(Cc1ccc(Br)cc1F)C(=O)c1cccn12
inactive: Potency [1] | Potency [2] | Potency [3] | Potency [4] | Potency [6]

Cc1c(F)cc(C(=O)NC2CC2)cc1-c1ccc(C(=O)NCC(C)(C)C)cn1
inactive: Potency [1] | Potency [2] | Potency [3] | Potency [4] | Potency [6]

C=C(C)[C@@H]1CC[C@]2(C(=O)O)CC[C@]3(C)C(CCC4[C@]5(C)C(CC[C@]43C)C(C)(C)[C@@H](O)[C@@H]5C(=O)O)C12 (some centres not stated)
inactive: Potency [1] | Potency [2] | Potency [3] | Potency [4] | Potency [5] | Potency [6]

CCC(C)C(=O)O[C@H]1[C@@H](O[C@H]2O[C@H](CO)[C@@H](O)[C@H](O)[C@H]2O)O[C@H](CO)[C@@H](O)[C@@H]1O (some centres not stated)
inactive: Potency [1] | Potency [2] | Potency [3] | Potency [4] | Potency [5] | Potency [6]

O=C(OC[C@H]1O[C@H](O[C@H]2CO[C@H](CO)[C@@H](O)[C@@H]2O)[C@H](O)[C@@H](O)[C@H]1O)c1ccccc1
inactive: Potency [1] | Potency [2] | Potency [3] | Potency [4] | Potency [5] | Potency [6]

COc1ccccc1N1CCN(CCCCNC(=O)c2ccc(-c3cscn3)cc2)CC1
inactive: Potency [1] | Potency [2] | Potency [3] | Potency [4] | Potency [5] | Potency [6]

N[C@@H](CCNCc1ccc(Cl)cc1)C(=O)N1CCCCC1
inactive: Potency [1] | Potency [2] | Potency [3] | Potency [4] | Potency [5] | Potency [6]

Cc1ncc(Cl)cc1NCc1ccc(C(=O)NC(CC2CCCC2)C(=O)NC2CC2)s1 (configuration not stated)
inactive: Potency [1] | Potency [2] | Potency [3] | Potency [4] | Potency [5] | Potency [6]

CN1CCN(C(=O)c2cc3cc(Cl)ccc3[nH]2)CC1
inactive: Potency [1] | Potency [2] | Potency [3] | Potency [4] | Potency [5] | Potency [6]

CC(C)=CCC[C@](C)(O[C@@H]1O[C@H](CO)[C@@H](O)[C@H](O)[C@H]1O)[C@H]1CC[C@]2(C)[C@@H]1[C@H](O)CC1[C@@]3(C)CC[C@H](O)C(C)(C)C3[C@@H](O[C@@H]3O[C@H](CO)[C@@H](O)[C@H](O)[C@H]3O[C@@H]3O[C@@H](C)[C@H](O)[C@@H](O)[C@H]3O)C[C@]12C (some centres not stated)
inactive: Potency [1] | Potency [2] | activity change, negative = inhibition [3] -2.06% [at 11.6 µM] | activity change, negative = thiol reactive [4] 209% [at 11.5 µM] | activity, negative = inhibition [5] 4.23% [at 11.6 µM] | redox activity (% of DA3003) [6] 5.49% [at 11.5 µM]

COc1ccc(-n2[nH]c3c(cnc4ccccc43)c2=O)cc1
active: Potency [4] 4.74 µM
inactive: Potency [1] | Potency [2] | Potency [3] | Potency [5] | Potency [6]

CCC(C)C(=O)O[C@H]1C[C@](C)(O)[C@]23OC(C)(C)[C@H](C[C@H](OC(=O)c4ccccc4)[C@]2(COC(C)=O)[C@H]1OC(=O)C(C)CC)[C@H]3OC(C)=O (some centres not stated)
inactive: Potency [1] | Potency [2] | Potency [3] | Potency [4] | Potency [5] | Potency [6]

CC[C@H](NC(=O)c1c(O)c(-c2ccccc2)nc2ccccc12)c1ccccc1
active: Potency [4] 2.67 µM
inactive: Potency [1] | Potency [2] | Potency [3] | Potency [5] | Potency [6]

CC(C)CC[C@@H](O)[C@](C)(O)[C@H]1CC[C@@]2(O)C3=CC(=O)[C@@H]4C[C@@H](O)[C@@H](O)C[C@]4(C)[C@H]3CC[C@]12C
inactive: Potency [1] | Potency [2] | Potency [3] | Potency [4] | Potency [5] | Potency [6]

COC(=O)C1=COC(O[C@@H]2O[C@H](CO)[C@@H](O)[C@H](O)[C@H]2O)[C@@H]2[C@@](C)(O)[C@@H](OC(=O)/C=C/c3ccccc3)C[C@]12O (some centres not stated)
inactive: Potency [1] | Potency [2] | Potency [3] | Potency [5] | Potency [6]
active: Potency [4] 13 µM

COc1cc(O)cc2c1C(=O)OC(C)CCCCCCC2 (configuration not stated)
active: Potency [4] 11.9 µM
inactive: Potency [1] | Potency [2] | Potency [3] | Potency [5] | Potency [6]

CCC12CCCN3CCc4c(n(c5ccccc45)C(O)C1)C32 (configuration not stated)
inactive: Potency [1] | Potency [2] | Potency [3] | Potency [5]

C=C1[C@@H]2CC[C@@]3(C)[C@H](c4ccoc4)OC(=O)C[C@]13O[C@H]1CC(=O)C(C)(C)[C@H](C(O)C(=O)OC)[C@]12C (some centres not stated)
inactive: Potency [1] | Potency [2] | Potency [3] | Potency [4] | Potency [6]

C=CC(C)(O)CC/C=C(\C)C1CC=C(C)C(=O)O1 (configuration not stated)
inactive: Potency [1] | Potency [2] | Potency [3] | Potency [5]

CCCCNc1nc(N)c2[nH]c(=O)n(Cc3ccc(OCCN(C)C)nc3)c2n1
inactive: Potency [1] | Potency [2] | Potency [3] | Potency [5]

COc1c2c(c(C)c3c1C(=O)OC3)OC1(C)CC(O)C34OC(OC)(CCC3(C)C1C2)OC4(C)CO (configuration not stated)
inactive: Potency [1] | Potency [2] | Potency [3] | Potency [5]

C=C1Cc2c(Cl)cc3[nH]c4c5c3c2[C@@]2(O)[C@@H]1C[C@@H]2C(C)(C)O[C@H]5C1CC[C@@]2(O)[C@@]35O[C@@H]3[C@H]3OC(C)(C)[C@H]3O[C@H]5CC[C@]2(C)[C@@]41C (some centres not stated)
inactive: Potency [1] | Potency [2] | Potency [3] | Potency [5]

C/C=C1/[C@H](O[C@@H]2O[C@H](CO)[C@@H](O)[C@H](O)[C@H]2O)OC=C(C(=O)OC)[C@H]1CC(=O)OCCc1ccc(OC(=O)C[C@@H]2C(C(=O)OC)=CO[C@@H](O[C@@H]3O[C@H](CO)[C@@H](O)[C@H](O)[C@H]3O)/C2=C/C)cc1
inactive: Potency [1] | Potency [2] | activity change, negative = inhibition [3] 2.52% [at 11.6 µM] | activity, negative = inhibition [5] 2.4% [at 11.6 µM]

CC1=CC2=C(C)C(=O)C(C)(O)C(O)C2CO1 (configuration not stated)
inactive: Potency [1] | Potency [2] | Potency [3] | Potency [5]

CC1(CO)CCCC2(C)C3COC(=O)C3=CC(O)C12 (configuration not stated)
inactive: Potency [1] | Potency [2] | Potency [3] | Potency [5]

C=C1CCC2C(C)(C)CC(=O)CC2(C)C1CCC(C)CCO (configuration not stated)
inactive: Potency [1] | Potency [2] | Potency [3] | Potency [5]

CC[C@@H]1[C@H]2CCCCN3C(=O)C[C@H]([C@@H]4[C@H]1OC(=O)[C@H]4C)[C@@H]23
inactive: Potency [1] | Potency [2] | Potency [3] | Potency [5]

OC[C@@]1(O)CO[C@H](OC[C@H]2O[C@@H](OCCc3ccccc3)[C@H](O)[C@@H](O)[C@@H]2O)[C@@H]1O
inactive: Potency [1] | Potency [2] | Potency [3] | Potency [5]

NC1Nc2ccccc2C1(N)CC1NC(=O)C(Cc2ccccc2)NC(=O)C(Cc2ccccc2)NC1=O (configuration not stated)
inactive: Potency [1] | Potency [2] | Potency [3] | Potency [5]

C/C=C(\C)C(=O)OCC1OC(OCC2OC(OC3(CO)OC(CO)C(O)C3O)C(O)C(O)C2O)C(O)C(O)C1O (configuration not stated)
inactive: Potency [1] | Potency [2] | Potency [3] | Potency [5]

CC(C)C(NC(=O)c1ccc(O)cc1)C(=O)N1CCCC1C(=O)Nc1c(O)cccc1C(=O)O (configuration not stated)
inactive: Potency [1] | Potency [2] | Potency [3] | Potency [5]

CC(C)=CCC/C(C)=C/CO[C@@H]1O[C@H](CO[C@@H]2O[C@@H](CO)[C@H](O)[C@H]2O)[C@@H](O)[C@H](O)[C@H]1O
inactive: Potency [1] | Potency [2] | Potency [3] | Potency [5]

COc1ccc(CCC(=O)c2c(O)cc(O[C@@H]3O[C@H](CO)[C@@H](O)[C@H](O)[C@H]3O[C@@H]3O[C@@H](C)[C@H](O)[C@@H](O)[C@H]3O)cc2O)cc1O
inactive: Potency [1] | Potency [2] | Potency [3] | Potency [5]

C/C=C(\C)C(=O)OC[C@H]1O[C@@H](O[C@H]2[C@@H](O[C@H]3O[C@H](COC(=O)/C(C)=C/C)[C@@H](O)[C@H](O)[C@H]3O[C@@H]3O[C@H](CO)[C@@H](O)[C@H](OC(=O)/C(C)=C/C)[C@H]3O)O[C@H](COC(=O)/C(C)=C/C)[C@@H](O)[C@@H]2O)[C@H](O)[C@@H](O)[C@@H]1O
inactive: Potency [1] | Potency [2] | activity change, negative = inhibition [3] 2.77% [at 11.6 µM] | activity, negative = inhibition [5] -1.03% [at 11.6 µM]

O=C(O)[C@H](Cc1ccccc1)Oc1ccc(-c2ccccc2)cc1
inactive: Potency [1] | Potency [2] | Potency [3] | Potency [4] | Potency [6]

C=C1CCC2(C(=O)OC3OC(CO)C(O)C(O)C3O)CCC3(C)C(=CCC4C5(C)CCC(OC6OC(CO)C(OC7OC(C)C(O)C(O)C7O)C(OC7OCC(O)C(O)C7O)C6O)C(C)(C)C5CCC43C)C2C1 (configuration not stated)
inactive: Potency [1] | Potency [2] | activity change, negative = inhibition [3] 3.5% [at 11.6 µM] | activity, negative = inhibition [5] 0.389% [at 11.6 µM]

C[C@@]1(O)[C@H](O)[C@@H](CO)O[C@H]1n1cnc2c(=O)[nH]c(N)nc21
inactive: Potency [1] | Potency [2] | Potency [3] | Potency [5]

CC1=C[C@@H]2[C@H]3[C@@H]4O[C@@](C)(CC[C@H]4O)[C@H]3CC(=O)[C@]23C(=O)N[C@@H](CC(C)C)[C@@H]3[C@@H]1C
inactive: Potency [1] | Potency [2] | Potency [3] | Potency [5]
